Reference: ChEMBL document CHEMBL4513135, “CO-ADD screening of IQOG CSIS (Spain) compounds”
Values joined by “and” are separate entries in the source; they are usually repeats but may differ in a detail not shown here. Identical values can stand only once. Measured potencies and affinities stand elsewhere.

Key:
Klebsiella pneumoniae = conditions: Concentration 32 ug.mL-1, ASSAY_TEST Inhibition of Bacterial Growth, detection method Absorption (OD600), MEDIA CAMHB, plate type 384well, NBS, CORNING #3640, time 18 hr
Candida albicans = conditions: 32 ug/mL
Cryptococcus neoformans = conditions: Concentration 32 ug.mL-1, ASSAY_TEST Inhibition of Fungal Growth, detection method Resazurin, Absorption (OD600-OD570), plate type 384well, NBS, CORNING #3640

Structure (SMILES) | Inhibition (Klebsiella pneumoniae) [%] | Inhibition (Candida albicans) | Inhibition (Cryptococcus neoformans) [%] | Inhibition (Klebsiella pneumoniae; 32 ug/mL) | Inhibition (Cryptococcus neoformans; 32 ug/mL)
CCCCNNC(=O)c1cc2ccccc2[nH]1 | -6.75 | -0.51% | -1.71 | – | –
CC1Cc2c(Cl)nc3nc4c(c(N)c3c2NC1=O)CCCC4 (centres undefined) | 8.15 | 2.83% | -81.78 | – | –
Cc1nc2c(cc1C#N)c(N)nn2C | 19.03 | 3.97% | -10.85 | – | –
Nc1n[nH]c2c1C(c1ccccc1)CC(=O)N2 (centres undefined) | 23.2 | 1.67% | -57.28 | – | –
N#Cc1c(N)nc(NC2CCN(Cc3ccccc3)CC2)c(C#N)c1-c1ccccc1 | 9.32 | 2.69% | -66.18 | – | –
Cc1ccc2[nH]c(=O)c(C=O)cc2c1 | 6.41 | 1.79% | 4.75 | – | –
CNCc1cc2cc(OCc3ccccc3)ccc2n1C.Cl | 14.91 | -0.02% | 0.75 | – | –
COc1nc2ccc(C)cc2cc1C=O | -5.34 | 5.7% | -4.83 | – | –
CN(C)c1nc(N)c(C#N)c(-c2ccccc2)c1C#N | -2.21 | 0.74% | -0.79 | – | –
CC(=O)O[C@H]1CC[C@H](NC(=O)c2ccccc2)CC1 | 10.24 | 3.3% | -39.27 | – | –
O=C(COc1ccc2ccccc2c1)NNCc1c[nH]c2ccccc12 | 9.52 | 3.01% | -4.32 | – | –
C/C(=N\NC(=O)c1cc2ccccc2n1Cc1ccccc1)C1CC1 | 4.04 | 0.9% | -0.08 | – | –
O=C(O)C(=Cc1ccccc1)NC(=O)c1ccccc1 | 27.9 | 0.44% | -6.77 | – | –
COc1ccccc1-c1c(C#N)c(=O)oc2c1ccc1ccccc12 | 11.02 | 9.28% | -7.79 | – | –
N#Cc1c(Cl)nc(Sc2ccccc2)c(C#N)c1-c1ccccc1 | -3.62 | 2.71% | -38.87 | – | –
COc1ccc2c(c1)cc(CN(C)Cc1cn(Cc3ccccc3)nn1)n2C | 5.47 | 2.23% | -55.57 | – | –
CC1(C)OS(=O)(=O)C2=C1NC(N)=C(C#N)C2c1ccccc1 (centres undefined) | 11.24 | 0.27% | -2.35 | – | –
Nc1c2c(nc3c1c1ccccc1n3Cc1ccccc1)CCCC2 | 9.09 | 1.09% | -84.21 | – | –
COc1ccccc1[C@H]1c2c(ccc3ccccc23)O/C(=N\Br)[C@@]1(Br)C#N | 5.34 | 8.63% | -5.55 | – | –
N#Cc1cc(C#N)c(NCCO)nc1N | 12.5 | 1.22% | -17.78 | – | –
COC1=C(C#N)C(c2ccccc2)C(C=O)=C(Cl)N1 (centres undefined) | 16.25 | 4.19% | -31.69 | – | –
Cl.ClCCCCCN1CCCCC1 | 6.55 | 2.45% | -4.11 | – | –
C#CCN(C)c1nc(NC2CCN(Cc3ccccc3)CC2)c(C#N)c(-c2ccccc2)c1C#N | -4.36 | 3.34% | -29.11 | – | –
C#CCNc1nc(N)c(C#N)cc1C#N | 1.8 | 2.29% | -24.9 | – | –
C=CCNc1[nH]c2ccc(O)cc2c1C#N | 7.13 | 2.34% | -48.34 | – | –
CCOC(=O)/C(C#N)=C\c1ccc(Cl)cc1 | 4.33 | -0.09% | -5.03 | – | –

Structure (SMILES) | Inhibition (Klebsiella pneumoniae) [%] | Inhibition (Candida albicans) | Inhibition (Cryptococcus neoformans) [%] | Inhibition (Klebsiella pneumoniae; 32 ug/mL) | Inhibition (Cryptococcus neoformans; 32 ug/mL)
C=C1CN(C)c2c(C#N)cc(C#N)c(=S)n21 | 3.88 | 4.91% | -13.76 | – | –
Cl.ClCCCN1CCCCC1 | 13.52 | 1.17% | -10.65 | – | –
O=C(NNCc1ccco1)c1cc2ccccc2[nH]1 | 1.78 | -0.84% | -3.8 | – | –
C=CCNc1nc(N)c(C#N)cc1C#N | 12.19 | 3.01% | -39.35 | – | –
C#CCN1CCc2nc3nc(N(C)C)c(C#N)cc3c(N)c2C1 | 15.18 | 3.18% | -99.98 | – | –
N#CC1(Br)C(=NBr)Oc2c(ccc3ccccc23)C1c1ccc([N+](=O)[O-])cc1 (centres undefined) | 12.27 | 25.9% | -87.41 | – | –
CSC1=NC(=Cc2cn(C(c3ccccc3)(c3ccccc3)c3ccccc3)c3ccccc23)C(=O)N1C | -25.3 | -0.44% | -10.07 | – | –
COc1ccc2nc(Cl)c(C=O)cc2c1 | – | 7.25% and 8.8% | – | -0.34% and -2.5% | -8.56% and -8.89%
OCc1c(-c2ccc(Br)cc2)nc2ccccn12 | 16.84 | 4.83% | -4.79 | – | –
O=C(N/N=C/c1c[nH]c2ccccc12)c1ccco1 | 12.93 | 1.93% | -1.51 | – | –
COc1ccc2c(c1)cc(CNc1ccccc1)n2C | 12.88 | 1.07% | -85.66 | – | –
N#Cc1cc(C#N)c(N2CCC(O)CC2)nc1N | -4.97 | 1.52% | -52.44 | – | –
CC(=O)N1CC(=O)NC1=S | 17.26 | 1.1% | 1.05 | – | –
COc1ccc2c(c1)cc(C(=O)Nc1ccccc1)n2C | 8.32 | 2.05% | -38.47 | – | –
CNC(=O)c1cc2cc(OC)ccc2[nH]1 | 17.99 | -0.84% | -6.03 | – | –
Cc1ccccc1-c1c(C=N)c(N)nc2c1S(=O)(=O)OC2(C)C | 10.81 | -0.01% | -3.14 | – | –
Nc1ccccc1C(=O)N/N=C/c1c[nH]c2ccccc12 | 18.84 | -0.37% | 0.1 | – | –
C#CCNc1ncc(C#N)c(N)n1 | 3.55 | 2.29% | -34.7 | – | –
N#Cc1cc(C#N)c(NCCC2CCN(Cc3ccccc3)CC2)nc1N | 15.31 | 0.11% | -88.16 | – | –
COc1ccc(CNNC(=O)c2cc3ccccc3[nH]2)cc1 | -6.62 | 0.44% | -2.55 | – | –
Cc1cnc2ccc(Br)cn12 | -1.82 | 1.23% | -0.9 | – | –
O=C(N/N=C/c1c[nH]c2ccccc12)c1ccc(Cl)cc1 | 14.79 | 0.77% | -0.09 | – | –
Cn1cc(/C=C2\NC(=S)NC2=O)c2ccccc21 | 6.37 | -0.01% | -4.32 | – | –
CC(C)(C)OC(=O)Nc1ccccn1 | 24.53 | 0.46% | -68.78 | – | –
CC#CCN(C)Cc1cc2cc(OCc3ccccc3)ccc2n1C.O=C(O)C(=O)O | 22.38 | 3.08% | -0.27 | – | –
CC(C)(C)OC(=O)Nc1ccc(Cl)cn1 | 13.6 | -0.26% | -54 | – | –

Structure (SMILES) | Inhibition (Klebsiella pneumoniae) [%] | Inhibition (Candida albicans) | Inhibition (Cryptococcus neoformans) [%] | Inhibition (Klebsiella pneumoniae; 32 ug/mL) | Inhibition (Cryptococcus neoformans; 32 ug/mL)
N#CC1(Br)C(=N)Oc2ccc3ccccc3c2C1c1cccc([N+](=O)[O-])c1 (centres undefined) | 16.38 | 11.2% | -26.58 | – | –
C#CCN(C)Cc1cc2cc(OCCC3CCN(Cc4ccccc4)CC3)ccc2n1C.Cl | 16.32 | 3.09% | -83.46 | – | –
N#Cc1cccnc1N | 16.36 | 1.57% | -34.57 | – | –
COc1cccc(C=C2N=C(c3ccccc3)OC2=O)c1OC(C)=O | 0.25 | -1.1% | -5.03 | – | –
CCOC(=O)c1c(C)nc(N)c(C#N)c1-c1cccs1 | -1.63 | 2.63% | -31.89 | – | –
O=C1SC(SCc2ccccc2)=NC1=Cc1cccc(OCc2ccccc2)c1 | -15.18 | 0.84% | -8.61 | – | –
O=C1OC(c2ccccc2)=NC1=Cc1ccc([N+](=O)[O-])cc1 | 9.13 | -1.46% | -3.36 | – | –
CN(C)c1nc(N)c(C#N)cc1C#N | 27.85 | 0.31% | -5.23 | – | –
CC(=O)CC(=O)N1[C@@H]2C[C@H]3CCC2(CS1(=O)=O)C3(C)C | 13.63 | 5.03% | -2.49 | – | –
CCOC(=O)C1=C(C)OC(N)=C(C#N)C1c1ccc(OC)cc1 (centres undefined) | 14.63 | 2.59% | -5.46 | – | –
CCOC(=O)c1c(C)nc(NC2CCN(Cc3ccccc3)CC2)c(C#N)c1-c1ccccc1 | 11.42 | 3.26% | -46.25 | – | –
COc1ccc2c(c1)cc(CO)n2C | 4.36 | 3.54% | -5.23 | – | –
C#CCNc1ncccn1 | 20.12 | 2.79% | -63.47 | – | –
OCc1cc2ccccc2[nH]1 | 6.48 | 2.35% | -4.31 | – | –
COC(=O)C1(NC(=O)c2ccccc2)CC1c1ccccc1 (centres undefined) | 3.5 | 0.07% | -1.1 | – | –
COc1nc(Cl)c(C#N)c(-c2ccccc2)c1C#N | 0.27 | 31.9% | -41.05 | – | –
C#CCNc1nc(NC2CCN(Cc3ccccc3)CC2)c(C#N)c(-c2ccccc2)c1C#N | -8.37 | 5.21% | -52.49 | – | –
COc1nc(N)c(C#N)cc1C#N | 5.43 | 3.36% | -30.91 | – | –
CCCCCCC(C)NNC(=O)c1cc2ccccc2[nH]1 (centres undefined) | -31.72 | 3.47% | -2.85 | – | –
COc1cc(CCC(N)=O)ccc1O | 11.33 | -0.74% | -2.02 | – | –
Cc1cnc(NC(=O)OC(C)(C)C)c(Br)c1 | 17.7 | -0.1% | -60.78 | – | –
C#CCN(C)c1nc(NCCC2CCN(Cc3ccccc3)CC2)c(C#N)cc1C#N.Cl | 3.63 | -0.31% | 0.75 | – | –
O=C1C=C(Nc2ccccc2)C(=O)N1c1ccccc1 | 6.46 | -0.48% | -3.49 | – | –
N#Cc1c(N)nc(N2CCC(Cc3ccccc3)CC2)c(C#N)c1-c1ccccc1 | 7.85 | 1.84% | -30 | – | –
Nc1c2c(nc3c1C(c1ccccc1)c1ccc4ccccc4c1O3)CCCC2 (centres undefined) | 7.96 | 0.57% | 5.07 | – | –
CCOC(=O)C1=C(C)OC(N)=C(C#N)C1c1cccnc1 (centres undefined) | 0.99 | 0.38% | -18.71 | – | –
